Results reported in PubChem BioAssay (Tox21).
Records with an inconclusive call do not appear. A call without a number means that no potency is given here. The source made the active and inactive calls. Unless noted, calls follow the shape of the dose curve; as a rule, active = well fitted curve in the direction sought with a large enough effect in the repeat runs; inconclusive = weak or mixed curves; inactive = no such curve, though single readings can be large; an effect the other way counts as inactive or inconclusive.

What was measured:
[1] = target: Peroxisome proliferator-activated receptor delta (Homo sapiens) (UniProt Q03181); test: qHTS assay to identify small molecule agonists of the peroxisome proliferator-activated receptor delta (PPARd) signaling pathway (AID 743212; calls by dose curve)
Peroxisome proliferator-activated receptor delta (Homo sapiens), sequence (Q03181 whole entry, looked up): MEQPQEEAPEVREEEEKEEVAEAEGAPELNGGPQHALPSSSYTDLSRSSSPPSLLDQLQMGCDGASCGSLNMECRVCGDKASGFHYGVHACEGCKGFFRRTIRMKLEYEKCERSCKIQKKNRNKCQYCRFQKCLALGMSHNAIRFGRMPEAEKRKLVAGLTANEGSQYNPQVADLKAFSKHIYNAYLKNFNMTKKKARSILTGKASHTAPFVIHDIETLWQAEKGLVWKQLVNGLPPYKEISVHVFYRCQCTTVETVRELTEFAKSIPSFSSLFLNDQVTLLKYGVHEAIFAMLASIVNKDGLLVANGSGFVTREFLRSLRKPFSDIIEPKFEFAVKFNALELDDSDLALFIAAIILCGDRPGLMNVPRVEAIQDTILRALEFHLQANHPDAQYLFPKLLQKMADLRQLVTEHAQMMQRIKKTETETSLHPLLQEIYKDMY
Procedure, shortened: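 GeneBLAzer PPARd UAS-bla HEK293H cells (beta-lactamase reporter under UAS control), plated and rested 5 h at 37 C, then exposed to compounds in DMSO at 37 C; LiveBLAzer B/G FRET substrate added, 2 h room temperature, fluorescence read.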

[2] = qHTS assay to identify small molecule antagonists of the peroxisome proliferator-activated receptor delta (PPARd) signaling pathway - cell viability counter screen (AID 743213); also: nearly all actives have a fitted effect of over 50% in size
Procedure, shortened: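 In this counter screen, HEK293H cells carrying a UAS-beta-lactamase reporter are co-treated with test compounds and 300 nM L165041 (final) for 17 h at 37 C; cell viability is quantified by CellTiter-Glo luminescence.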

[3] = target: Peroxisome proliferator-activated receptor delta (Homo sapiens) (UniProt Q03181); test: qHTS assay to identify small molecule antagonists of the peroxisome proliferator-activated receptor delta (PPARd) signaling pathway (AID 743215; active = well fitted inhibition curve with a large enough effect in the signal ratio in the repeat runs, not every such curve was filed as active; the % refers to the signal ratio;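 also: cells stimulated with agonist L165041 at 300 nM final during compound exposure; series mostly up to about 62 µM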)
Procedure, shortened: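 HEK293H UAS-bla, PPARd; agonist L165041 300 nM final with cpd in DMSO; 37 C 17 h; FRET substrate, RT 2 h; fluorescence intensity.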

[4] = target: Bile acid receptor (Homo sapiens) (UniProt Q96RI1); test: qHTS assay to identify small molecule antagonists of the farnesoid-X-receptor (FXR) signaling pathway (AID 743217; active = well fitted inhibition curve with a large enough effect in the signal ratio in the repeat runs, not every such curve was filed as active; the % refers to the signal ratio)
Bile acid receptor (Homo sapiens), sequence (Q96RI1 whole entry, looked up): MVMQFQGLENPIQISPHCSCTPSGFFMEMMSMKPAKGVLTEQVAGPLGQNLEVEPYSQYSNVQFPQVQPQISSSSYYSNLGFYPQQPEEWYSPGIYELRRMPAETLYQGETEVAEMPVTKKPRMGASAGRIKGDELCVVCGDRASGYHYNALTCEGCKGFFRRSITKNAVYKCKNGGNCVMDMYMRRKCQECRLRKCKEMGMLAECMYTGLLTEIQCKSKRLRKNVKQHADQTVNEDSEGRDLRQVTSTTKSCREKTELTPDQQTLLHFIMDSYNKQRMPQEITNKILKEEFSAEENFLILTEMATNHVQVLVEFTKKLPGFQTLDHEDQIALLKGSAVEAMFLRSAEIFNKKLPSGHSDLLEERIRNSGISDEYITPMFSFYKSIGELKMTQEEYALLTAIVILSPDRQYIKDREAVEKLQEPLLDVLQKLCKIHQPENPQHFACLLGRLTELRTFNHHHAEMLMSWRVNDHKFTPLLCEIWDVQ
Procedure, shortened: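 GeneBLAzer FXR-UAS-bla HEK 293T, CDCA-stimulated (50 uM final). Compound treatment 16 h, 37 °C. Detection: beta-lactamase cleavage of B/G FRET substrate, fluorescence.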

[5] = qHTS assay to identify small molecule agonists of the farnesoid-X-receptor (FXR) signaling pathway - cell viability counter screen (AID 743218); also: nearly all actives have a fitted effect of over 45% in size; also: potency is read from the fitted curve at half-maximal effect
Procedure, shortened: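 Parallel cytotoxicity test: compound-treated (16 h, 37 C) HEK 293T FXR-bla reporter cells were lysed with CellTiter-Glo and luminescence recorded.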

[6] = target: Bile acid receptor (Homo sapiens) (UniProt Q96RI1); test: qHTS assay to identify small molecule agonists of the farnesoid-X-receptor (FXR) signaling pathway (AID 743220; active = well fitted activation curve with a large enough effect in the signal ratio in the repeat runs, not every such curve was filed as active; the % refers to the signal ratio)
Procedure, shortened: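 Beta-lactamase reporter under UAS control in GeneBLAzer FXR HEK 293T cells (5000/well) measured with LiveBLAzer FRET substrate after 2 h at room temperature. Compound exposure lasted 16 h at 37C.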

[7] = qHTS assay to identify small molecule antagonists of the farnesoid-X-receptor (FXR) signaling pathway - cell viability counter screen (AID 743221; active = well fitted cell-killing curve with a large enough effect in the repeat runs, not every such curve was filed as active; also: nearly all actives have a fitted effect of over 50% in size)
Procedure, shortened: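 Luminescence from CellTiter-Glo measures cytotoxicity in GeneBLAzer FXR-UAS-bla HEK 293T cells. Cells were exposed to compounds with 50 uM chenodeoxycholic acid (final) for 16 h at 37 C, in wells also used for the reporter readout.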

[8] = target: Vitamin D3 receptor (Homo sapiens) (UniProt P11473); test: qHTS assay to identify small molecule agonists of the vitamin D receptor (VDR) signaling pathway (AID 743222; calls by dose curve)
Vitamin D3 receptor (Homo sapiens), sequence (P11473 whole entry, looked up): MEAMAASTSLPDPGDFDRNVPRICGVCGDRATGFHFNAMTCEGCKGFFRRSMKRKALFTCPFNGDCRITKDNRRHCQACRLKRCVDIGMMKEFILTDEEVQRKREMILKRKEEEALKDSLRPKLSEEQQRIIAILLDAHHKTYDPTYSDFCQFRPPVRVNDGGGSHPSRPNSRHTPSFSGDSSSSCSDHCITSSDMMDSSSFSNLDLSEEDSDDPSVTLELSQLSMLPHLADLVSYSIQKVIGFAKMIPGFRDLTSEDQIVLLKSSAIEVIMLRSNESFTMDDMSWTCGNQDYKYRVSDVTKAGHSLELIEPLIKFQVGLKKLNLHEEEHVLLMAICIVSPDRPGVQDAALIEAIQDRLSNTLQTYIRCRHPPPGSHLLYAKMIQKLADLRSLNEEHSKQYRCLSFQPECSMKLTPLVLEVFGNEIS
Procedure, shortened: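 In VDR-bla cells, compound-induced beta-lactamase expression is quantified by FRET substrate fluorescence. Treatment lasts 16 h at 37C; substrate develops 2 h at room temperature.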

[9] = target: Vitamin D3 receptor (Homo sapiens) (UniProt P11473); test: qHTS assay to identify small molecule antagonists of the vitamin D receptor (VDR) signaling pathway (AID 743223; active = well fitted inhibition curve with a large enough effect in the signal ratio in the repeat runs, not every such curve was filed as active; the % refers to the signal ratio)
Procedure, shortened: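 Antagonist mode uses 1alpha,25-dihydroxyvitamin D3 at 3 nM final as stimulus. VDR-bla cells receive compounds in DMSO, incubate 16 h at 37C, then a beta-lactamase FRET substrate for 2 h at room temperature before fluorescence measurement.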

[10] = qHTS assay to identify small molecule agonists of the vitamin D receptor (VDR) signaling pathway - cell viability counter screen (AID 743224); also: series mostly up to about 63 µM; nearly all actives have a fitted effect of over 50% in size
Procedure, shortened: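 Plated VDR-bla cells (4 h, 37C) received compound, incubated 16 h, then LiveBLAzer substrate 2 h RT; CellTiter-Glo added afterwards, luminescence read at 30 min.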

[11] = qHTS assay to identify small molecule antagonists of the vitamin D receptor (VDR) signaling pathway - cell viability counter screen (AID 743225); also: nearly all actives have a fitted effect of over 50% in size
Procedure, shortened: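 Read-out: CellTiter-Glo luminescence measured 30 min after reagent addition at room temperature. Cells were VDR-bla HEK 293T exposed 16 h at 37C, 5% CO2, to compound with 3 nM final calcitriol agonist.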

[12] = qHTS assay to identify small molecule agonists of the NFkB signaling pathway (AID 1159509; active = well fitted curve in the direction sought with a large enough effect in the signal ratio in the repeat runs, not every such curve was filed as active; the % refers to the signal ratio; also: series mostly up to about 61 µM)
Procedure, shortened: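 NFkB-bla ME-180 cells with a beta-lactamase reporter under an NF-kB response element were plated overnight, treated with compounds in DMSO for 5 hr at 37 C, then loaded with FRET substrate for 1.5 hr at room temperature.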

[13] = qHTS assay to identify small molecule agonists of the endoplasmic reticulum stress response signaling pathway (AID 1159516; active = well fitted activation curve with a large enough effect in the signal ratio in the repeat runs, not every such curve was filed as active; the % refers to the signal ratio)
Procedure, shortened: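 An ESRE-bla HeLa cell assay: compounds were pin-transferred from DMSO onto overnight-plated cells and left 5 hr at 37 C. Substrate was then loaded for 2 hr at room temperature before reading fluorescence at 460 nm and 530 nm.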

[14] = qHTS assay to identify small molecule agonists of the endoplasmic reticulum stress response signaling pathway - cell viability counter screen (AID 1159517; calls by dose curve)
Procedure, shortened: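 Luminescence readout: CellTiter-Glo, 30 min RT, same wells as the ESRE-bla reporter read. HeLa ESRE-bla, 1,500 cells/well, o/n 37 C; cpd 5 hr 37 C/5% CO2.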

[15] = qHTS assay to identify small molecule antagonists of the retinoid-related orphan receptor gamma (ROR-gamma) signaling pathway - cell viability counter screen (AID 1159520); also: nearly all actives have a fitted effect of over 50% in size
Procedure, shortened: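 Tet-on ROR gamma CHO cells (1,000/well) were plated 4 hr, given compounds in DMSO for 2 hr at 37 C, then induced with 1 uM final doxycycline for 16 hr. Viability was read as ATP by CellTiter-Glo luminescence after 30 min.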

[16] = target: Nuclear receptor ROR-gamma (Homo sapiens) (UniProt P51449); test: qHTS assay to identify small molecule antagonists of the retinoid-related orphan receptor gamma (ROR-gamma) signaling pathway (AID 1159521)
Procedure, shortened: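 CHO Tet-on RORγ, RORE-luc reporter. Cpd 2 h pre-incubation, then dox hyclate 1 uM final, 16 h, 37 C/5% CO2. ONE-Glo luminescence; decrease = antagonist.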

[17] = qHTS assay to identify small molecule agonists of the AP-1 signaling pathway - cell viability counter screen (AID 1159525; calls by dose curve; also: nearly all actives have a fitted effect of over 55% in size)
Procedure, shortened: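 ME-180 AP-1-bla, 2500 cells/well, Opti-MEM + 0.5% dialyzed FBS; overnight 37 °C; cpd 15-pt titration, 5 h 37 °C; CellTiter-Glo 30 min RT; luminescence read; normalised to TOAB and DMSO controls.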

[18] = qHTS assay to identify small molecule agonists of the peroxisome proliferator-activated receptor delta (PPARd) signaling pathway - cell viability counter screen (AID 743211); also: nearly all actives have a fitted effect of over 55% in size
Procedure, shortened: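 HEK293H PPARd-bla, 3000 cells/well; 5 h preincubation 37C/5% CO2; cpd in DMSO, 17 h 37C; B/G FRET substrate 2 h RT; CellTiter-Glo 30 min RT, luminescence.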

[19] = qHTS assay to identify small molecule agonists of the AP-1 signaling pathway (AID 1159526; calls by dose curve; also: potency is read from the fitted curve at half-maximal effect)

N#CCCN(CCO)CCO
Potency [1]: inactive | Potency [2]: inactive | Potency [3]: inactive | Potency [4]: inactive | Potency [5]: inactive | Potency [6]: inactive | Potency [7]: inactive | Potency [8]: inactive | Potency [9]: inactive | Potency [10]: inactive | Potency [11]: inactive | Potency [12]: inactive | Potency [13]: inactive | Potency [14]: inactive | Potency [15]: inactive | Potency [16]: inactive | Potency [17]: inactive

CN1CCCC(n2nc(Cc3ccc(Cl)cc3)c3ccccc3c2=O)CC1 (stereo unspecified)
Potency [18]: inactive | Potency [3]: inactive | Potency [5]: 21.1 µM (active) | Potency [12]: inactive | Potency [13]: inactive | Potency [14]: inactive | Potency [15]: inactive | Potency [16]: inactive | Potency [17]: inactive | Potency [19]: 12 µM (active)

O=C(CCCN1CC=C(n2c(=O)[nH]c3ccccc32)CC1)c1ccc(F)cc1
Potency [1]: inactive | Potency [3]: inactive | Potency [5]: inactive | Potency [7]: inactive | Potency [10]: inactive | Potency [11]: inactive | Potency [12]: inactive | Potency [13]: inactive | Potency [14]: inactive | Potency [15]: inactive | Potency [16]: inactive | Potency [17]: inactive | Potency [19]: inactive

CCC1CO1 (stereo unspecified)
Potency [18]: inactive | Potency [1]: inactive | Potency [2]: inactive | Potency [4]: inactive | Potency [5]: inactive | Potency [6]: inactive | Potency [7]: inactive | Potency [8]: inactive | Potency [9]: inactive | Potency [10]: inactive | Potency [11]: inactive | Potency [12]: inactive | Potency [13]: inactive | Potency [14]: inactive | Potency [15]: inactive | Potency [16]: inactive | Potency [19]: inactive

C=C/C(C)=C/C/C=C(\C)CCC=C(C)C
Potency [1]: inactive | Potency [2]: inactive | Potency [3]: inactive | Potency [4]: inactive | Potency [7]: inactive | Potency [9]: inactive | Potency [10]: inactive | Potency [11]: inactive | Potency [12]: inactive | Potency [13]: inactive | Potency [14]: inactive | Potency [15]: inactive | Potency [16]: inactive | Potency [17]: inactive | Potency [19]: inactive

CC(=O)c1cc2ccccc2s1
Potency [18]: inactive | Potency [1]: inactive | Potency [2]: inactive | Potency [4]: inactive | Potency [5]: inactive | Potency [6]: inactive | Potency [7]: inactive | Potency [9]: inactive | Potency [10]: inactive | Potency [11]: inactive | Potency [12]: inactive | Potency [13]: inactive | Potency [14]: inactive | Potency [15]: inactive | Potency [16]: inactive | Potency [19]: inactive

C=COCC(C)C
Potency [18]: inactive | Potency [1]: inactive | Potency [2]: inactive | Potency [3]: inactive | Potency [4]: inactive | Potency [5]: inactive | Potency [6]: inactive | Potency [7]: inactive | Potency [8]: inactive | Potency [9]: inactive | Potency [10]: inactive | Potency [11]: inactive | Potency [12]: inactive | Potency [13]: inactive | Potency [14]: inactive | Potency [15]: inactive | Potency [16]: inactive | Potency [19]: inactive

C=C1CCC2CC1C2(C)C (stereo unspecified)
Potency [18]: inactive | Potency [1]: inactive | Potency [5]: inactive | Potency [7]: inactive | Potency [8]: inactive | Potency [9]: inactive | Potency [10]: inactive | Potency [11]: inactive | Potency [12]: inactive | Potency [13]: inactive | Potency [14]: inactive | Potency [15]: inactive | Potency [16]: inactive | Potency [17]: inactive | Potency [19]: inactive
